The values below come from PubChem BioAssay (EPA / NIEHS).

Active and inactive are the calls of the source. The calls were made as follows: active = hit-call score of the fitted dose curve at least 0.9, where 1 is the maximum; inactive = score below 0.9.

Common to all, as to conditions: mRNA level, 48 h; actives raise or lower the signal
Read-out in test [1]: Glutamate-cysteine ligase catalytic (GCLC), GCLC (gene 2729)
Put plainly: LTEA_HepaRG_GCLC: Life Technologies and Expression Analysis (LTEA) Assay for Glutamate-cysteine ligase catalytic (GCLC) using HepaRG (AID 2283498). An outline of the steps: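 HepaRG, 48 h exposure, 8-pt half-log series from 100 uM, 0.5% DMSO vehicle; TaqMan qRT-PCR for GCLC mRNA, housekeeping-normalized; bidirectional curve fit vs DMSO baseline.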

Read-out in test [2]: growth arrest and DNA damage 45 (GADD45G), GADD45G (gene 10912)
Put plainly: LTEA_HepaRG_GADD45G: Life Technologies and Expression Analysis (LTEA) Assay for growth arrest and DNA damage 45 (GADD45G) using HepaRG (AID 2283499). An outline of the steps:
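Differentiated human HepaRG cells, 48 h post-plating, exposed 48 h in serum-free induction medium to 8 half-log concentrations (top 100 uM, 0.5% DMSO) in duplicate. GADD45G mRNA measured by Fluidigm TaqMan qRT-PCR, normalized to ACTB, GAPDH, POLR2A; bidirectional fit versus DMSO.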

Read-out in test [3]: Glutamate-cysteine ligase regulatory (GCLM), GCLM (gene 2730)
Briefly: LTEA_HepaRG_GCLM: Life Technologies and Expression Analysis (LTEA) Assay for Glutamate-cysteine ligase regulatory (GCLM) using HepaRG (AID 2283500). An outline of the steps:
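Endpoint is GCLM transcript level by qRT-PCR, normalized to three housekeeping genes, after 48 h chemical exposure of human HepaRG cells (0.5% DMSO vehicle, top 100 uM, half-log dilutions). Fitting was bidirectional relative to DMSO.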

Read-out in test [4]: Glutathione S-transferase M3 (GSTM3), GSTM3 (gene 2947)
Put plainly: LTEA_HepaRG_GSTM3: Life Technologies and Expression Analysis (LTEA) Assay for Glutathione S-transferase M3 (GSTM3) using HepaRG (AID 2283501). An outline of the steps:
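Differentiated human HepaRG cells were exposed in duplicate for 48 h in serum-free induction medium, 8 points from 100 uM top in half-log steps, 0.5% DMSO. GSTM3 mRNA was measured by TaqMan qRT-PCR, normalized to ACTB, GAPDH and POLR2A; bidirectional fit versus DMSO.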

Read-out in test [5]: Heat shock 70 kDa protein 1 (HSPA1A), gene 3303
Briefly: LTEA_HepaRG_HSPA1A: Life Technologies and Expression Analysis (LTEA) Assay for Heat shock 70 kDa protein 1 (HSPA1A) using HepaRG (AID 2283502). An outline of the steps:
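Cells were plated and cultured for 48 h, then switched to serum-free induction medium. Chemicals were added at eight half-log concentrations up to 100 uM for 48 h. RNA was then isolated and HSPA1A measured by qRT-PCR with bidirectional curve fitting against DMSO.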

Read-out in test [6]: Hypoxia-inducible factor 1-alpha (Homo sapiens) (UniProt Q16665)
Put plainly: LTEA_HepaRG_HIF1A: Life Technologies and Expression Analysis (LTEA) Assay for Hypoxia-inducible factor 1 (HIF1A) Trancription factor using HepaRG (AID 2283503). Summed up: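 HIF1A transcript level read by qRT-PCR (ACTB, GAPDH, POLR2A normalization) after 48 h chemical exposure of HepaRG cultures. Eight half-log concentrations, top 100 uM, 0.5% DMSO vehicle, duplicates; bidirectional curve fit against DMSO baseline.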

Read-out in another test: HGF (gene 3082)
Put plainly: LTEA_HepaRG_HGF: Life Technologies and Expression Analysis (LTEA) Assay for Hepatocyte Growth Facto (HGF) using HepaRG (AID 2283505). Summed up:
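Differentiated HepaRG cells in serum-free induction medium exposed 48 h in duplicate, 8 half-log concentrations from 100 uM in 0.5% DMSO. HGF mRNA by qRT-PCR, normalised to ACTB, GAPDH, POLR2A; bidirectional fitting.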

Read-out in test [7]: Insulin Like Growth Factor 1 (IGF1), IGF1 (gene 3479)
Briefly: LTEA_HepaRG_IGF1: Life Technologies and Expression Analysis (LTEA) Assay for Insulin Like Growth Factor 1 (IGF1) using HepaRG (AID 2283506). An outline of the steps: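 Cells are thawed, plated and cultured 48 h, then exposed in duplicate to chemical (highest 100 uM, half-log steps, 0.5% DMSO) for another 48 h. Total RNA is analysed by Fluidigm qRT-PCR for IGF1 expression relative to vehicle.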

Read-out in test [8]: Intercellular Adhesion Molecule 1 (ICAM1), ICAM1 (gene 3383)
Briefly: LTEA_HepaRG_ICAM1: Life Technologies and Expression Analysis (LTEA) Assay for Intercellular Adhesion Molecule 1 (ICAM1) using HepaRG (AID 2283507). An outline of the steps: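 Differentiated human HepaRG cells in serum-free induction medium exposed 48 h in duplicate to 8 half-log concentrations (top 100 uM, 0.5% DMSO). ICAM1 mRNA quantified by TaqMan qRT-PCR, normalized to ACTB, GAPDH and POLR2A; bidirectional fitting versus DMSO.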

Read-out in test [9]: Insulin-like growth factor-binding protein 1 (IGFBP1), IGFBP1 (gene 3484)
Put plainly: LTEA_HepaRG_IGFBP1: Life Technologies and Expression Analysis (LTEA) Assay for Insulin-like growth factor-binding protein 1 (IGFBP1) using HepaRG (AID 2283508). An outline of the steps: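 HepaRG cells, plated 48 h then switched to serum-free induction medium, exposed in duplicate for 48 h to 8-point half-log series from 100 uM in 0.5% DMSO. mRNA measured by qRT-PCR, normalized to ACTB/GAPDH/POLR2A; bidirectional fit versus DMSO.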

Read-out in test [10]: Interleukin 6 (IL6), IL6 (gene 3569)
Briefly: LTEA_HepaRG_IL6: Life Technologies and Expression Analysis (LTEA) Assay for Interleukin 6 (IL6) using HepaRG (AID 2283509). An outline of the steps:
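qRT-PCR read-out of IL6 transcript, normalized to three housekeeping genes, after 48 h chemical exposure of HepaRG cells; 8-point half-log series, top 100 uM, 0.5% DMSO vehicle. Bidirectional curve fitting against DMSO baseline.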

Read-out in test [11]: Interleukin 6 Receptor (IL6R), IL6R (gene 3570)
Briefly: LTEA_HepaRG_IL6R: Life Technologies and Expression Analysis (LTEA) Assay for Interleukin 6 Receptor (IL6R) using HepaRG (AID 2283510).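 As to AC50: TaqMan qRT-PCR signal normalized to ACTB GAPDH and POLR2A housekeeping genes.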 An outline of the steps: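 Cells were thawed, plated and cultured 48 h, then medium was changed to serum-free induction medium. Chemicals were added in duplicate (100 uM top, half-log steps, 0.5% DMSO) for 48 h. Lysates were analyzed by qRT-PCR for IL6R expression.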

Read-out in test [12]: Potassium channel subfamily K member 1 (KCNK1), KCNK1 (gene 3775)
Put plainly: LTEA_HepaRG_KCNK1: Life Technologies and Expression Analysis (LTEA) Assay for Potassium channel subfamily K member 1 (KCNK1) using HepaRG (AID 2283511). Summed up: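 HepaRG, 48 h exposure, 8-pt half-log series top 100 uM, 0.5% DMSO vehicle, duplicates. Readout: KCNK1 transcript by qRT-PCR (Fluidigm array), housekeeping-normalized; bidirectional curve fit relative to DMSO baseline.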

Read-out in test [13]: Keratin 19 (KRT19), KRT19 (gene 3880)
Briefly: LTEA_HepaRG_KRT19: Life Technologies and Expression Analysis (LTEA) Assay for Keratin 19 (KRT19) using HepaRG (AID 2283512). Summed up:
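Differentiated HepaRG cells in serum-free induction medium, exposed 48 h in duplicate to 8 half-log concentrations up to 100 uM in 0.5% DMSO. KRT19 mRNA by qRT-PCR, normalized to ACTB, GAPDH, POLR2A; bidirectional fit vs DMSO.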

Read-out in test [14]: JUN Transcription Factor, JUN (gene 3725)
Put plainly: LTEA_HepaRG_JUN: Life Technologies and Expression Analysis (LTEA) Assay for JUN Transcription Factor using HepaRG (AID 2283513). Summed up:
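Read-out is JUN transcript level by TaqMan qRT-PCR, normalized to ACTB, GAPDH and POLR2A, after 48 h chemical treatment of HepaRG cells. Concentration-response spanned eight half-log points up to 100 uM in 0.5% DMSO.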

Read-out in test [15]: Lipase C (LIPC), LIPC (gene 3990)
Briefly: LTEA_HepaRG_LIPC: Life Technologies and Expression Analysis (LTEA) Assay for Lipase C (LIPC) using HepaRG (AID 2283514). Summed up: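 HepaRG, 48 h exposure, 8-pt half-log series from 100 uM in 0.5% DMSO, duplicates. Readout: LIPC mRNA by Fluidigm qRT-PCR, housekeeping-normalized (ACTB/GAPDH/POLR2A). Gain or loss fitted bidirectionally against DMSO baseline.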

Read-out in test [16]: Lipoprotein lipase (LPL), LPL (gene 4023)
Briefly: LTEA_HepaRG_LPL: Life Technologies and Expression Analysis (LTEA) Assay for Lipoprotein lipase (LPL) using HepaRG (AID 2283515). An outline of the steps: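 HepaRG, 48 h exposure, 8-pt half-log dilutions from 100 uM, 0.5% DMSO vehicle, duplicates; qRT-PCR (Fluidigm array) of LPL mRNA vs housekeeping genes; bidirectional curve fit relative to DMSO baseline.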

Read-out in test [17]: MicroRNA 122 (MIR122), gene 406906
Briefly: LTEA_HepaRG_MIR122: Life Technologies and Expression Analysis (LTEA) Assay for MicroRNA 122 (MIR122) using HepaRG (AID 2283516). Also: the transcript read is the microRNA miR-122. Summed up:
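Human liver HepaRG cultures receive test chemicals for 48 h at eight half-log concentrations from 100 uM. Expression is quantified by qRT-PCR with ACTB/GAPDH/POLR2A normalization and fitted bidirectionally against 0.5% DMSO.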

Read-out in test [18]: matrix metalloproteinase-10 (MMP10), MMP10 (gene 4319)
Put plainly: LTEA_HepaRG_MMP10: Life Technologies and Expression Analysis (LTEA) Assay for matrix metalloproteinase-10 (MMP10) using HepaRG (AID 2283517). Summed up: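 Transcript levels come from Fluidigm qRT-PCR normalized to three housekeeping genes, with curves fitted bidirectionally against 0.5% DMSO. Human HepaRG cells were dosed for 48 hours at concentrations up to 100 uM.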

Read-out in test [19]: 3-Hydroxy-3-Methylglutaryl-CoA Synthase 2 (HMGCS2), HMGCS2 (gene 3158)
Put plainly: LTEA_HepaRG_HMGCS2: Life Technologies and Expression Analysis (LTEA) Assay for 3-Hydroxy-3-Methylglutaryl-CoA Synthase 2 (HMGCS2) using HepaRG (AID 2283504). An outline of the steps:
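Human HepaRG cells in serum-free induction medium were exposed in duplicate for 48 h to 8-point half-log series from 100 uM top in 0.5% DMSO. HMGCS2 mRNA measured by TaqMan qRT-PCR, normalised to ACTB, GAPDH, POLR2A; bidirectional fit versus DMSO.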

Hypoxia-inducible factor 1-alpha (Homo sapiens), sequence (Q16665 whole entry, looked up): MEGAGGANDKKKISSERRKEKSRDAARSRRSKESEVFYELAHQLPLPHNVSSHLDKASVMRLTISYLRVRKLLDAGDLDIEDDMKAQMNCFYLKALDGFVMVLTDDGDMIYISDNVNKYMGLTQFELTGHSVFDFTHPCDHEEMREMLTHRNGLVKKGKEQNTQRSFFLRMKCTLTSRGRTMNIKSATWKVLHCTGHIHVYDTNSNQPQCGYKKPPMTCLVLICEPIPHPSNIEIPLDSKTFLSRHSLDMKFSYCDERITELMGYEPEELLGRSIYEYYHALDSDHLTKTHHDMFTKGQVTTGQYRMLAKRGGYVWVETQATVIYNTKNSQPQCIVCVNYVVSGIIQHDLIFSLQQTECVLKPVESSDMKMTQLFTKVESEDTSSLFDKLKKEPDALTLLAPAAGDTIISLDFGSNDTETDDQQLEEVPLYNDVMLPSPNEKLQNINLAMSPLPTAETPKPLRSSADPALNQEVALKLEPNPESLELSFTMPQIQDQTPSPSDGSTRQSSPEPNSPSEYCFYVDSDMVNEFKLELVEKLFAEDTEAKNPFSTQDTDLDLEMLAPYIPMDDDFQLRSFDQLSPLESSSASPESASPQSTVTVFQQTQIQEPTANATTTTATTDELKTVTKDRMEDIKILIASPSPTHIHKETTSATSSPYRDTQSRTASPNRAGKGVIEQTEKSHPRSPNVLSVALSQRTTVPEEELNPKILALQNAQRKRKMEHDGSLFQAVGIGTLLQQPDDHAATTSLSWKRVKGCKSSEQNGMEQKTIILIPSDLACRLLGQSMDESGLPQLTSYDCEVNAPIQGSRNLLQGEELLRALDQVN

For the molecule `CSc1ccc(Oc2ccc(S(N)(=O)=O)cc2CN(C)C)cc1C`, the outcome (in test [1]; in test [3]; in test [4]; in [5]; in test [6]; with HGF (gene 3082)) was inactive. The outcome in test [7], in test [8], in [11], in test [12], in test [14] and in [15] was inactive. Besides, the result in test [17] and in test [18] was inactive. For the same molecule, the AC50 in test [2] was 50 µM (active); in [9], 69.7 µM (active); in test [10], 88.2 µM (active); in test [13], 50 µM (active); in test [16], 77 µM (active).
As for `O=C(N[C@@H](c1ccccc1)[C@@H]1CCCCN1)c1cccc(C(F)(F)F)c1Cl`, the outcome (in test [1]; in [3]; in test [4]; in test [6]; in the test with HGF (gene 3082); in test [15]) was inactive. Moreover, the call in test [17] was inactive. Also, the AC50 in [2] is 82.8 µM (active); in test [5], 50 µM (active); in test [19], 69.4 µM (active); in [7], 17.9 µM (active); in test [10], 85 µM (active); in [11], 50 µM (active). Further, the AC50 in test [12] is 50 µM (active); in [13], 12.6 µM (active); in [14] it was 65 µM (active); in [16] it was 84.7 µM (active).
In the case of `OCC(CO)n1cnc(-c2ccc(F)cc2)c1-c1ccnc(Oc2ccccc2)n1`, the molecule was classed as inactive (in [1]; in test [2]; in test [3]; in test [4]; in test [6]; with HGF (gene 3082)). The result in test [7], in test [8], in test [9], in test [10], in test [11] and in test [12] was inactive. The result in [13], in [14], in test [15], in test [16], in [17] and in [18] was inactive. Further, the AC50 in test [5] is 37 µM (active).
